High-throughput results deposited in PubChem BioAssay by several laboratories.
RTF Ca sens inh – cardiac RTF calcium sensitivity inhibitors, primary screen, biochemical, IANBD-TnC fluorescence, EC70 calcium. IANBD-labeled cardiac RTF, Ca2+ fluorescence. AID 493244, 2011. 340,000 compounds, 0.12% hits. inhibition, % at 7.15 µM. Troponin I, cardiac muscle (Homo sapiens) + Troponin T, cardiac muscle (Homo sapiens) + …;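 active = inhibition above the mean inhibition of all tested compounds plus 3 SD, cut at about 17% in these data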;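 also: assay run at fixed EC70 calcium of 1.6 mM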
CRFBP-R2 agonist – agonists of CRF-BP/CRF-R2 complex, primary screen, cell-based, HEK293, calcium dye fluorescence, uHTS; CRF-binding protein / CRF receptor 2 complex (human); calcium dye fluorescence (FLIPR); percent of saturating CRF peptide response; activation, % at 13.2 µM; 350,000 compounds, 0.46% hits; AID 588473, 2011;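 active = activation of at least 50%, plus an integration ratio under a set limit after plate pattern correction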;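 also: plate controls were neutral control wells without compound for no effect and CRF at EC100 for full effect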
RTF Ca sens act – cardiac RTF calcium sensitivity activators, primary screen, biochemical, IANBD-TnC fluorescence, EC20 calcium. Troponin I, cardiac muscle (Homo sapiens) + Troponin T, cardiac muscle (Homo sapiens) + …. IANBD-labeled TnC RTF fluorescence at EC20 calcium; 0% EC20 calcium, 100% full calcium. activation, % at 7.2 µM. 340,000 compounds, 0.24% hits;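 active = activation above the mean over all tested compounds plus 3 SD, cut at about 30% in these data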;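 also: rise in fluorescence read as greater calcium sensitivity of cardiac thin filaments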
CRFBP-R2 block – antagonists of CRF-BP/CRF-R2 complex, primary screen, cell-based, HEK293, calcium dye fluorescence, uHTS | CRF-induced calcium fluorescence | inhibition, % at 11.8 µM | 350,000 compounds, 0.59% hits;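 active = inhibition of the ligand-induced calcium signal above about 50% at the single tested concentration, limit read from the data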
TMEM16A inh – TMEM16A chloride channel inhibitors, primary screen, cell-based, HTS; HEK293 TMEM16A/YFP iodide influx fluorescence, ionomycin; 310,000 compounds, 1.2% hits; Anoctamin-1 (Mus musculus), Q8BHY3; normalized B-score (activity score, 25-100; higher = stronger inhibition) at 10 µM;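 active = ratio plate-corrected score three or more library SD toward inhibition, starting fluorescence score within five deviations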;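 also: score derived from kinetic fluorescence span divided by baseline fluorescence per well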
Target sequence (Q8BHY3 whole entry, looked up): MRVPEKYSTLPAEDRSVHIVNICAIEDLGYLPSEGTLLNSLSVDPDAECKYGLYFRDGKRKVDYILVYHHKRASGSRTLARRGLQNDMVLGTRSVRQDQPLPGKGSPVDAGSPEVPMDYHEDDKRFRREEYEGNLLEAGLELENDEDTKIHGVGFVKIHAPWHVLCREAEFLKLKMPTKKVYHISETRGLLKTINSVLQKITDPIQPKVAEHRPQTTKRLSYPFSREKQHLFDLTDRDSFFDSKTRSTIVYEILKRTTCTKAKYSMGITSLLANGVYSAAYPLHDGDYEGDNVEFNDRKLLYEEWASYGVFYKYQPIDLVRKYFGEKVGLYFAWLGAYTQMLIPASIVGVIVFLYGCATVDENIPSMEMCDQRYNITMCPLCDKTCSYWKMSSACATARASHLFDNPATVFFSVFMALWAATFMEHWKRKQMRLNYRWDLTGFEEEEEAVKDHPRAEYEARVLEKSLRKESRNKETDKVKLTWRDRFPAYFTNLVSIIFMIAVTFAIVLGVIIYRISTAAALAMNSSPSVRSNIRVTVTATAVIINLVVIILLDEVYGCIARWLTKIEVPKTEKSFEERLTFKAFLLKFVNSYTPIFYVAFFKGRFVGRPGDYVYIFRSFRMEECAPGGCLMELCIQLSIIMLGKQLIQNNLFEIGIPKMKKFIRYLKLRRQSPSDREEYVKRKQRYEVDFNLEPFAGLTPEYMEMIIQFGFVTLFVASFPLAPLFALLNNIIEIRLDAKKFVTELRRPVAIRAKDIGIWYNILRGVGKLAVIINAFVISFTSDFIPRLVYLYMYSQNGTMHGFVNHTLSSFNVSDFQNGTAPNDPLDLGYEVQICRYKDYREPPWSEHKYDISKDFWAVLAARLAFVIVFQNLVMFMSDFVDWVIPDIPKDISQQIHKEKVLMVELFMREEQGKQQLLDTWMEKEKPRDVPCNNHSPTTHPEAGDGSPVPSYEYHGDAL
ANO1 activ – TMEM16A chloride channel activators or potentiators, primary screen, cell-based, HTS. B-score at 10 µM. AID 623877, 2012. Anoctamin-1 (Mus musculus), Q8BHY3. HEK293 TMEM16A/YFP-H148Q/I152L, iodide quench fluorescence; hits give low values. 340,000 compounds, 0.3% hits;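 active = fluorescence-ratio B-score plate-corrected deviation score at least 3 library SD below zero, with starting fluorescence score within 5 deviations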;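 also: channel opened by trigger with iodide after compound preincubation; score built on the fluorescence ratio of max minus min over baseline; more negative score means more quench and so TMEM16A activation or potentiation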
TMEM16A reconf – TMEM16A chloride channel inhibitors, confirmation, cell-based, re-confirmation; shares compounds with TMEM16A inh; HEK293 TMEM16A/YFP-H148Q, iodide quench fluorescence; ionomycin added to raise cell calcium; inhibition, % at 10 µM; 2,300 compounds, 39% hits;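 active = mean duplicate percent inhibition, scaled so buffer wells are 0 and the reference blocker 100, over three buffer SD above buffer mean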
HEK293 Ca mobil – calcium mobilization in TMEM16A/YFP HEK293 cells, confirmation, counter-screen for TMEM16A inhibitor project | 2,300 compounds, 2% hits | shares compounds with TMEM16A inh | calcium response (% of ionomycin), % at 10 µM | Fluo4 calcium mobilization | AID 652231, 2013;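 active = duplicate-averaged calcium signal over 20% of the ionomycin maximum, relative to buffer baseline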;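 also: each well's signal is peak minus trough fluorescence divided by its pre-addition baseline; 0% = buffer wells and 100% = ionomycin wells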
YFP-HEK293 quench – iodide YFP quench changes in parental YFP-HEK293, counter-screen for TMEM16A inhibitor project, cell-based | shares compounds with TMEM16A inh | ionomycin | YFP ratio F(max-min)/F0 at 10 µM | 2,300 tested, under 10 active;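 active = yellow fluorescent protein signal ratio exceeding the buffer control mean by over 5 SD of those controls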;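 also: ratio is mean of duplicate wells from kinetic YFP trace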
ClC-1 inh – ClC-1 chloride channel inhibition, selectivity assay for TMEM16A inhibitor project, cell-based, voltage-dependent ClC-1 | shares compounds with TMEM16A inh | CHO ClC-1-YFP, iodide influx fluorescence quench; iodide control reads 0, buffer control 100 | ratio percent, % at 10 µM | 2,300 tested, under 10 active | AID 652236, 2013;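 active = duplicate-mean ratio percent above the mean of iodide-only control wells, which defines zero, plus 5 of their SD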;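 also: higher percent means stronger block of ClC-1 iodide influx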
* marks the source's active call; other numbers are inactive results; i = inactive; . = no result shown. Most compounds without a hit are left out; they make up all but 2.4% or so of the library.

SMILES	RTF Ca sens inh	CRFBP-R2 agonist	RTF Ca sens act	CRFBP-R2 block	TMEM16A inh	ANO1 activ	TMEM16A reconf	HEK293 Ca mobil	YFP-HEK293 quench	ClC-1 inh
O=C(NN1CCN(Cc2ccccc2)CC1)c1ccc(Cl)cc1	-15	-1	1	1	i	i	.	.	.	.
CC1Cc2ccccc2N1C(=O)CSc1nnc2n1C(C)(C)Cc1ccccc1-2 (configuration not stated)	-8	-1	1	-4	i	i	.	.	.	.
CCOc1ccc(N(Cc2nnc3n2CCCCC3)C(=O)Nc2cccc(C)c2)cc1	-10	0	6	-15	i	i	i	i	-0.96	-2
O=C(CSC1=NCCS1)Nc1ccnc2ccccc12	-7	-2	1	-4	100*	i	18%*	i	-1.1	-22
Cc1ccc(Sc2ncccc2COC(=O)Nc2ccccc2)cc1	10	2	-7	20	100*	i	i	i	-1.1	0
S=C(c1cccs1)N1CCN(c2ccccc2)CC1	-2	-2	-8	24	.	i	.	.	.	.
CSc1ncccc1C(=O)OCn1nnc2ccccc2c1=O	-11	0	-3	14	i	i	.	.	.	.
CCCCCCCCNc1ncnc2ccccc12	-6	0	-11	-28	100*	i	38%*	i	-1	-36
Clc1ccc2[nH]c3c(N4CCC5(CC4)OCCO5)ncnc3c2c1	.	0	.	7	100*	.	44%*	i	-0.86	-30
CN(C)c1ccc(/C=C2\C(=N)N3N=C(CC(=O)N4CCCC4)SC3=NC2=O)cc1Br	-1	0	0	-17	i	i	.	.	.	.
Cc1cc(N2CCN(C)CC2)ccc1NC(=O)c1cccc(S(=O)(=O)N2CCc3ccccc3C2)c1	-10	2	0	-5	i	i	.	.	.	.
N#Cc1nc(COc2ccc(Br)cc2)oc1N1CCCCCC1	1	1	9	31	i	i	.	.	.	.
CCOC(=O)C1CCN(C(=O)c2ccc3c(c2)OCCO3)CC1	-10	-1	2	-3	.	i	.	.	.	.
COc1cc(NC(=O)CSCC(=O)Nc2cccc(C(F)(F)F)c2)c(Cl)cc1Cl	-11	0	-7	-9	100*	i	i	i	-0.99	-9
Brc1ccc2ncnc(NCc3ccccc3)c2c1	2	-1	-2	4	i	i	.	.	.	.
CCOC(OCC)P(=O)(c1ccccc1)c1ccccc1	-13	0	-1	8	i	i	i	i	-1.2	-2
COc1ccc(NC(=O)COC(=O)CCNS(=O)(=O)c2ccc(Cl)cc2)cc1	-3	-1	-3	4	i	i	.	.	.	.
O=C(COC(=O)c1cc(=O)[nH]c2ccccc12)Nc1nc(-c2ccc(F)cc2)cs1	0	0	2	-3	.	i	.	.	.	.
CCN(CC)C(=O)Cn1cc(C(=O)C(=O)N2CC=C(c3ccccc3)CC2)c2ccccc21	-10	5	1	-12	i	i	.	.	.	.
CCc1ccc(S(=O)(=O)/N=C2\C=C(Nc3ccc(C(=O)O)cc3)C(=O)c3ccccc32)cc1	6	0	-10	22	100*	i	23%*	i	-0.77	-8
Cc1ccc(COc2ccccc2C(=S)N2CCCC2)cc1	1	-3	0	10	25*	i	i	i	-0.94	-6
COc1ccc(NC(=O)c2ccc(Cc3ccc(C)cc3)o2)cc1	9	-2	1	-10	25*	i	i	i	-1.2	6
CCO[C@@H]1OC(C(=O)N2CCCCCCC2)=C[C@H](C2CCCCC2)[C@H]1CCCO	-22	5	-2	2	i	i	.	.	.	.
O=C(O)CC(c1ccccc1)c1ccccc1	-4	-1	-2	3	i	i	.	.	.	.
Cc1nn(-c2ccccc2)c2sc(-c3n[nH]c(=S)o3)cc12	1	-3	-4	15	25*	i	i	i	-1	1
SMILES	RTF Ca sens inh	CRFBP-R2 agonist	RTF Ca sens act	CRFBP-R2 block	TMEM16A inh	ANO1 activ	TMEM16A reconf	HEK293 Ca mobil	YFP-HEK293 quench	ClC-1 inh
CCCCn1c(SCC(=O)NC2CC2)nc2cc(C(=O)OC)ccc2c1=O	.	1	.	5	.	.	.	.	.	.
Cc1ccc2[nH]c3c(N4CCc5ccccc5C4)ncnc3c2c1	-7	3	-4	-8	25*	i	30%*	i	-0.91	-25
CCc1nc2sc3ccccc3c(=O)c2c(=O)n1CCOC	-3	1	-3	32	25*	i	i	i	-1.1	-12
CC1CCN(S(=O)(=O)c2ccc3c(c2)N(CC(=O)NCCCN2CCCC(C)C2)C(=O)CS3)CC1 (configuration not stated)	-1	-1	-2	-8	i	i	.	.	.	.
Cc1ccc(C)c(OCCC(=O)Nc2ccc3c(c2)OCO3)c1	0	0	1	9	.	i	.	.	.	.
COC(=O)C1CCN(S(=O)(=O)c2ccc(OC)cc2)CC1	-6	0	-2	10	100*	i	i	i	-1.2	-10
